Assay results published in PubChem BioAssay (EPA / NIEHS).
Active and inactive are the calls of the source. Rule for the calls: active = hit-call score of the fitted dose curve at least 0.9, where 1 is the maximum; inactive = score below 0.9.

test: ATG_Sox_CIS: Attagene CIS-FACTORIAL HepG2 Assay for human SRY-box transcription factor (SOX) (AID 2282960); settings: HepG2 Attagene cis-factorial SOX reporter, mRNA; actives raise or lower the signal
Description: ATG_CIS is a cell-based, multiplexed-readout assay that uses HepG2, a human liver cell line, with measurements taken at 24 hours after chemical dosing in a 24-well plate.ATG_Sox_CIS is one of 52 assay component(s) measured or calculated from the ATG_CIS assay. It is designed to make measurements of mRNA induction, a form of inducible reporter, as detected with fluorescence intensity signals by Reverse transcription polymerase chain reaction (RT-PCR) and Capillary electrophoresis technology.Data from the assay component ATG_Sox_CIS was analyzed into 1 assay endpoint. This assay endpoint, ATG_Sox_CIS, was analyzed with bidirectional fitting relative to DMSO as the negative control and baseline of activity. Using a type of inducible reporter, measures of mRNA for gain or loss-of-signal activity can be used to understand the reporter gene at the transcription factor-level as they relate to the gene SOX1. Furthermore, this assay endpoint can be referred to as a primary readout, because this assay has produced multiple assay endpoints where this one serves a reporter gene function. To generalize the intended target to other relatable targets, this assay endpoint is annotated to the dna binding intended target family, where the subfamily is HMG box protein.
Human liver HepG2 cells are transiently transfected with multiple reporter transcription units (MRTUs) in 6-well plates using FuGene 6 reagent (Roche; 3 ml FuGene/1 mg DNA). The MRTU constructs are regulated by a cis-regulating element (promoter). […] A major difference between the CIS and TRANS system is that in CIS activities of endogenous TFs are measured, whereas the TRANS assay evaluates changes in activities of exogenous, chimeric NR-Gal4 proteins. […] At the end of 24 hour incubation, total RNA was isolated using TriZol reagent (Invitrogen). The isolated RNA is then reverse-transcribed using oligo(dT) primer and Mo-MLV reverse transcriptase (Invitrogen) with DNAse I (Ambion) treatment for 30 min. The one-tenth of the produced cDNA was amplified by PCR using Taq DNA polymerase (Invitrogen) and two reporter sequence-specific primers. The PCR products were fluorescently labeled by primer extension with 6-arboxyfluorescein (6-FAM) 5'-labeled reporter sequence-specific primer (2 min at 95 C, 20 s at 68 C and 10 min at 72 C) and these products were digested with 5U of HpaI (New England Biolabs) for 2h at 37 C. The fragments were purified using Qiaquick PCR columns (Qiagen), analyzed on an ABI 3130xL genetic analyzer (Applied Biosystems) with peak positions identified by using a set of X-rhodamine (ROX)-labeled MapMarker1000 molecular weight standards (BioVentures). The raw capillary electrophoresis data was processed using Attagraph software (Attagene).

| Compound | outcome | AC50 |
| --- | --- | --- |
| FC(F)(F)C(F)(F)C(F)(F)C(F)(F)C(F)(F)C(F)(F)CCI | inactive | – |
| Cc1oc(-c2ccccc2)nc1CCOc1cccc2c1ccn2CCC(=O)O | inactive | – |
| O=[N+]([O-])C(CO)(CO)CO | inactive | – |
| C1CCC(SSC2CCCCC2)CC1 | inactive | – |
| CNCc1cc(F)ccc1Oc1ccc(Cl)c(Cl)c1 | inactive | – |
| CCCCOC(=O)CCCCCCCCC(=O)OCCCC | inactive | – |
| CC1(C)NC(=O)NC1=O | inactive | – |
| CCOC(=O)CCC(=O)OCC | inactive | – |
| Cc1nc(-c2ccc3c(c2)CCN(CCC2CCC(NC(=O)/C=C/c4ccc(F)cc4)CC2)CC3)no1 (stereo not given) | inactive | – |
| Cc1cccc([N+](=O)[O-])c1C | inactive | – |
| O=C(O)Cc1ccccc1Nc1c(Cl)cccc1Cl | inactive | – |
| COc1cc(S(=O)(=O)O)c(C)cc1N=Nc1c(O)ccc2cc(S(=O)(=O)O)ccc12 | inactive | – |
| CN1CCCC1=O | inactive | – |
| Nc1ccc2c(c1)C(=O)c1ccccc1C2=O | inactive | – |
| O=C(N[C@@H](Cc1ccccc1)[C@@H](O)C(=O)N1C[C@@H](O)[C@@H](O)C1)c1cc2cc(Cl)ccc2[nH]1 | inactive | – |
| O=C(O)CCCCC(=O)O | inactive | – |
| COc1ccc(C)cc1N | inactive | – |
| Clc1cc(Cl)c(Cl)cc1Cl | inactive | – |
| CNC(=O)[C@H]1O[C@@H](n2cnc3c(NCc4cc(Cl)ccc4OCc4cc(C)no4)ncnc32)[C@H](O)[C@@H]1N | inactive | – |
| CC(=O)Oc1ccccc1C(=O)O | inactive | – |

| Compound | outcome | AC50 |
| --- | --- | --- |
| CCCc1cc(=O)[nH]c(=S)[nH]1 | inactive | – |
| CC=Cc1ccc(O)c(OC)c1 | inactive | – |
| Cc1cccc(Nc2cc(Cl)nc(SCC(=O)O)n2)c1C | inactive | – |
| Nc1ccc(S(=O)(=O)c2ccc(N)cc2)cc1 | inactive | – |
| COCCOC[C@H](CC1(C(=O)NC2CCC(C(=O)O)CC2)CCCC1)C(=O)Oc1ccc2c(c1)CCC2 (stereo not given in full) | inactive | – |
| Cc1cc(=O)[nH]c(=S)[nH]1 | inactive | – |
| Cc1ccc(N(C)C)cc1 | inactive | – |
| NC(=O)Cn1c(=O)cc(CCN2CCN(c3nccc4sccc34)CC2)c2ccc(F)cc21 | inactive | – |
| CCCCc1ccc2c(n1)[C@@H](c1ccc(OC)cc1C[C@H](C)C(=O)O)[C@H](C(=O)O)[C@H]2c1ccc2c(c1)OCO2 | inactive | – |
| Cc1ccccc1Cl | inactive | – |
| CCOc1ccc2c(c1)C(C)=CC(C)(C)N2 | inactive | – |
| Cc1cc(NC(=O)C(=O)O)cc(C)c1Oc1ccc(O)c2c1CCC2 | inactive | – |
| COc1ccc(S(=O)(=O)N2C(=O)[C@@](c3ccccc3OC)(N3C[C@H](O)C[C@H]3C(=O)N(C)C)c3cc(Cl)ccc32)c(OC)c1 | – | 122 µM (active) |
| COc1cc(-c2nc(NC(=O)c3cc4cc(C)cc(C)c4n3CC(=O)O)sc2CCC2CCCCC2)c(OC)cc1Cl | – | 100 µM (active) |
| CC(=O)OCCOCCOCCOC(C)=O | inactive | – |
| CCCCCCCCCCO | inactive | – |
| OC[C@@H](O)[C@@H](O)[C@H](O)[C@H](O)CO | inactive | – |
| C=CCc1ccc(O)c(OC)c1 | inactive | – |
| Cc1nc(C)nc(N2C[C@@H](C)N(c3ccnc([C@@H](C)O)n3)[C@@H](C)C2)n1 | inactive | – |
| CCCCCCCCCCCCCCCC | inactive | – |
